# Measured values from PubChem BioAssay AID463173 (ICCB-Longwood Screening Facility, Harvard Medical School, 2010).
# Screen size: about 52,000 compounds; about 4,300 (8.3%) were called active. This is one part of a sample in which actives are shown more often than they occur. Unmarked numbers belong to inactive results. Rule as the data show it: active = survival mostly below about 52% (no sharp cut-off); inactive = mostly above about 56%.
# Tested on: DeltatarO mutant
# Test: growth inhibition of S. aureus wild type versus tarO mutant, primary screen, teichoic acid synthesis inhibitors, RN4220, OD600 (AID 463173)
# Conditions: OD600, 18 h, hits give low values, screened at 18.75 µg/mL (by protocol)
row,Compound,survival
1,O=C(c1ccco1)n1nc(-c2ccc(Cl)cc2)nc1NCc1ccc(F)cc1,80%
2,COCCCNC(=O)c1sc2nc3n(c(=O)c2c1C)CCC3,91%
3,N#C/C(=C(/O)CN1C(=O)c2ccccc2C1=O)c1nc2ccccc2[nH]1,76%
4,CCC(C)NC(=O)c1ccc2nc(Cc3ccc(OC)cc3)oc2c1 (stereo not given),76%
5,N#C/C(=C\c1ccc(-c2ccc(C(=O)O)cc2)o1)C(=O)Nc1ccccc1C(=O)O,60%
6,COc1cccc(NC(=O)CSCc2cc(=O)c3ccc(C)c(C)c3[nH]2)c1,74%
7,Cc1ccc(-c2n[nH]c3c2C(c2ccc(C(C)(C)C)cc2)NC3=O)cc1 (stereo not given),109%
8,CCn1c(SCC(=O)c2ccccc2)nnc1-c1cccc(Cl)c1,39% (active)
9,COc1ccccc1CN1C(=O)CN(C2CCCCCC2)C(=O)C1c1ccc(C)cc1 (stereo not given),88%
10,CCS(=O)(=O)c1c(Nc2cc(C)ccc2C)sc(C(=O)c2ccccc2)c1N,90%
11,COc1ccccc1CNC(=O)CCC(=O)N1CC(C)Sc2ccccc21 (stereo not given),111%
12,COc1cccc(NC(=O)CSc2cc(C)c3ccccc3n2)c1,72%
13,CCN(CC)CCCNc1cc(-c2ccccc2)nc(C)n1,65%
14,Cc1cccc(Nc2nc3nonc3nc2N/N=C\c2cccs2)c1C,69%
15,Cc1ccc2nc(N(Cc3cccnc3)C(=O)c3cccs3)sc2c1,71%
16,COC(=O)c1sccc1S(=O)(=O)N(CC(=O)Nc1cc(C)ccc1C)c1ccc(C)c(C)c1,88%
17,O=c1cc(-c2ccccc2)nc(SCc2nc(-c3ccccc3Cl)no2)[nH]1,69%
18,Cc1nc2c(-c3ccc(F)cc3)c(C)nn2c(C)c1CCC(=O)NCc1ccc(Cl)cc1,96%
19,CCOC(=O)c1cc(-c2ccccc2)n(-c2cccc(C(=O)Nc3cccc(F)c3)c2)c1C,135%
20,COc1cc(OC)cc(-n2c(=O)c3ccccc3n(CC(=O)NCCc3ccc(OC)c(OC)c3)c2=O)c1,83%
21,Cc1csc2nc(-c3cccc(NC(=O)c4c(F)cccc4F)c3)cn12,128%
22,CCOc1ccc(CNC(=O)Cn2c(=O)c3cccn3c3cccnc32)cc1,70%
23,Cc1ccc2nc(CSc3nnc(NC(=O)c4ccc(C(C)(C)C)cc4)s3)cc(=O)n2c1,81%
24,Cn1c(=O)c2sccc2n2c(CCCC(=O)Nc3ccc(Oc4ccc(Cl)cc4)cc3)nnc12,24% (active)
25,Clc1ccccc1-c1nc(Nc2ccccc2)nc2ccc(Br)cc12,47% (active)

row,Compound,survival
1,O=C(Nc1cc(C(F)(F)F)ccc1Cl)c1cc(-c2ccc3c(c2)OCCO3)on1,116%
2,Cn1c2ccccc2c2c(C(=O)N3CCN(c4cccc(C(F)(F)F)c4)CC3)cn(C3CCCCC3)c(=O)c21,88%
3,Cc1ccc(C)c(NC(=O)c2nc(S(=O)(=O)Cc3ccc(F)cc3)ncc2Cl)c1,99%
4,O=C(NCc1cccc(Cl)c1)c1ccc2c(Cl)c3c(nc2c1)CCCC3,48%
5,COc1cccc(C(=O)NCC(c2ccc3c(c2)OCO3)N2CCN(C)CC2)c1 (stereo not given),112%
6,Cc1ccc(CNC(=O)Cc2c(C)c3c(cc(C)c4c(C)coc43)oc2=O)cc1,100%
7,COc1cccc(C(=O)NC2=NC(c3ccccc3F)CC(=O)N2)c1 (stereo not given),75%
8,Cc1ccn2c(Nc3ccccc3C)c(-c3ccccn3)nc2c1,11% (active)
9,CCCSc1nc2sc3c(c2c(=O)n1-c1cccc(Br)c1)CC(C)(C)OC3,61%
10,CCc1ccc(C(c2ccccc2)c2c[nH]c3ccc(C)cc23)s1 (stereo not given),69%
11,CCOc1ccc(-n2c(-c3ccc(Br)cc3)cc3c2CC(C)(C)CC3=O)cc1,17% (active)
12,O=C(Nc1ccc(Br)cc1)c1ccc(F)c(S(=O)(=O)NC2CCCCCC2)c1,84%
13,Cc1ccc(NC(=O)c2cnn(-c3ccc(C)c(C)c3)c2C2CCN(C(=O)OC(C)(C)C)CC2)c(C)c1,109%
14,CCCCNC(=O)C1(NC(=O)Nc2ccccc2)CCCCC1,74%
15,CC(C)(C)C(=O)NC1CC(=O)N(c2ccc3c(c2)OCCO3)C1 (stereo not given),125%
16,COc1ccc(-c2nc3n(n2)C(c2ccccc2OC)C(C(=O)Nc2cccnc2)=C(C)N3)cc1 (stereo not given),80%
17,C=Cc1ccc(COc2ccc3oc(-c4ccccc4)c(C(=O)OCC)c3c2)cc1,45% (active)
18,COc1ccc2oc(=O)cc(CN3CCN(C(=O)c4ccccc4F)CC3)c2c1,36% (active)
19,CS(=O)(=O)NCCc1csc2nc(-c3ccccc3)nn12,-2% (active)
20,Cc1ccc(CN(C(=O)COc2ccc([N+](=O)[O-])cc2)c2ccccn2)o1,62% (active)
21,CCOC(=O)c1ccccc1NC(=O)COc1cc(=O)n(CC)c2ccccc12,53%
22,CSc1ccc(CCNC(=O)CCCn2nc(C)c3sc4ccccc4c3c2=O)cc1,76%
23,CC(C)CN(CCNC(=O)CCN1N=C(c2ccccc2)CCC1=O)CC(C)C,84%
24,CCN(CC)C(=O)CSc1nc2cc3c(cc2c(=O)n1CCCC(=O)NCc1ccc(OC)cc1)OCO3,71%
25,CCc1ccccc1NC(=O)CN(c1cc(C(F)(F)F)ccc1Cl)S(=O)(=O)c1ccccc1,44% (active)
